Test results from PubChem BioAssay (NCATS).
The source made the active and inactive calls. Calls follow the shape of the full dose curve.

Assay: qHTS drug screen for cell cycle checkpoint inhibitors in PARPi-resistant BRCA-mutant ovarian cancer cell lines. (AID 1963452)
Settings: PEO1/OlaR viability, CellTiter-Glo luminescence, 96 h; for Z-AUC: stronger effect = lower value
Excerpt: Women's Malignancies Branch, Center for Cancer Research (CCR),
National Cancer Institute (NCI), National Institutes of Health (NIH), Bethesda, MD
Poly (ADP-ribose) polymerase inhibitors (PARPis) have changed the treatment paradigm in breast cancer gene (BRCA) - mutant high-grade serous ovarian carcinoma (HGSC). However, most patients eventually develop resistance to PARPis, highlighting an unmet need for improved therapeutic strategies. Using high-throughput drug screens, we identified ataxia telangiectasia and rad3-related protein/checkpoint kinase 1 (CHK1) pathway inhibitors as cytotoxic and further validated the activity of the CHK1 inhibitor (CHK1i) prexasertib in PARPi-sensitive and -resistant BRCA-mutant HGSC cells and xenograft mouse models. CHK1i monotherapy induced DNA damage, apoptosis, and tumor size reduction. We then conducted a phase 2 study (NCT02203513) of prexasertib in patients with BRCA-mutant HGSC. The treatment was well tolerated but yielded an objective response rate of 6% (1 of 17; one partial response) in patients with previous PARPi treatment. […] BRCA reversion mutation in previously PARPi-treated BRCA-mutant patients was not associated with resistance to CHK1i.
Among others, 1082 oncology drugs, both approved and investigational, were prioritized based on their status in clinical trial development. […] Drugs with average Z-AUC values less than -1.0 in all three cell lines were classified as "hits" resulting in 151 oncology drug hits. The screen also confirmed cross-resistance between olaparib and other PARPis (rucaparib, niraparib, and talazoparib) in PARPi-resistant PEO1/OlaR and PEO4.
[1] G. L. Lin, K. M. Wilson, M. Ceribelli, B. Z. Stanton, P. J. Woo, S. Kreimer, E. Y. Qin, X. Zhang, J. Lennon, S. Nagaraja, P. J. Morris, M. Quezada, S. M. Gillespie, D. Y. Duveau, A. M. Michalowski, P. Shinn, R. Guha, M. Ferrer, C. Klumpp-Thomas, S. Michael, C. McKnight, P. Minhas, Z. Itkin, E. H. Raabe, L. Chen, R. Ghanem, A. C. Geraghty, L. Ni, K. I. Andreasson, N. A. Vitanza, K. E.Warren, C. J. Thomas, M. Monje, Therapeutic strategies for diffuse midline glioma from high-throughput combination drug screening. Sci. Transl. Med. 11, (2019).
[2] T. M. Yamamoto, A. McMellen, Z. L. Watson, J. Aguilera, R. Ferguson, E. Nurmemmedov, T. Thakar, G. L. Moldovan, H. Kim, D. M. Cittelly, A. M. Joglar, E. P. Brennecke, H. Wilson, K. Behbakht, M. J. Sikora, B. G. Bitler, Activation of Wnt signaling promotes olaparib resistant ovarian cancer. Mol. Carcinog. 58, 1770 - 1782 (2019).
PROTOCOL TABLE (as described by Inglese J, Shamu CE and Guy RK. 2007)
SEQUENCE No. (e.g., 1, 2, 3, etc.); […] (e.g., Cells, Incubation, Reagent, etc.); VALUE; DESCRIPTION.
1; Compounds; 20nL; 1536-well white tissue culture-treated plates.
2; Cells; 5 uL; PEO1, PEO4, and PEO1/OlaR cells at 600 cells per well.
3; Incubation; 96 hr; 37C, 95% humidity, 5% CO2.
4; Reagent; 3 uL; CellTiter-Glo (Promega).
5; Incubation; 15 min; room temperature.
6; Detection; Luminescence, PHERAstar (BMG Labtech) plate reader.
NOTES (numbers refer to Sequence numbers above)
1. MIPE 5.0 compounds were acoustically dispensed by Echo Acoustic Liquid Handler (Beckman Coulter Life Sciences). Each compound was plated at an 11-point concentration range with 1:3 dilution. Bortezomib, a proteasome inhibitor (final concentration, 20 uM), was used as a positive.
2. PEO1, PEO4, and PEO1/OlaR were trypsinized and dispensed in 5 uLof growth medium using a Multidrop Combi dispenser at a density of 600 cells per well to allow compounds to be present during the exponential growth phase.
3. Plates were incubated for 96 hours at standard incubator conditions and covered by a stainless steel gasketed lid to prevent evaporation.
4. Three microliters of CellTiter-Glo (Promega) were added to each well.
5. Plates were incubated at room temperature for 15 min with a stainless-steel lid in place.
6. Luminescence readings were taken using PHERAstar (BMG Labtech). […]

[1] = measured here: PEO1 parental Z-AUC
Potency is read from the fitted curve at half-maximal effect.

Row | SMILES | Potency | Z-AUC [1] | Z-AUC (measured here: PEO4 Z-AUC) | Z-AUC
1 | Nc1nc(Cl)nc2c1ncn2[C@@H]1O[C@H](CO)[C@@H](O)[C@@H]1F | 97.7 nM (active) | -1.93 | -1.97 | –
2 | O=c1[nH]c(=O)n([C@H]2C[C@H](O)[C@@H](CO)O2)cc1F | 245 nM (active) | -1.95 | -1.41 | –
3 | CC(=O)O[C@]1(C(C)=O)CC[C@H]2[C@@H]3C=C(C)C4=CC(=O)CC[C@]4(C)[C@H]3CC[C@@]21C | – | 0.601 | 0.47 | 0.958 (inactive)
4 | CCOC(=O)[C@H](CCc1ccccc1)N[C@@H](C)C(=O)N1[C@H](C(=O)O)C[C@@H]2CCC[C@@H]21 | – | -0.134 | -0.409 | -0.637 (inactive)
5 | O=C1[C@H](CC[C@H](O)c2ccc(F)cc2)[C@@H](c2ccc(O)cc2)N1c1ccc(F)cc1 | – | 1.08 | 1.08 | 1.11 (inactive)
6 | Clc1cccc(C(c2ccc3nc[nH]c3c2)n2ccnc2)c1 (configuration not stated) | – | 0.0386 | 0.19 | -0.1 (inactive)
7 | CCCCCN=C(N)N/N=C/c1c[nH]c2ccc(OC)cc12 | – | -1.05 | -1.17 | -0.801 (inactive)
8 | CC(=O)O[C@H]1C[C@@H]2CC[C@@H]3[C@H](CC[C@@]4(C)[C@H]3C[C@H]([N+]3(C)CCCCC3)[C@@H]4OC(C)=O)[C@@]2(C)C[C@@H]1N1CCCCC1 | – | 1.43 | 1.85 | 1.73 (inactive)
9 | CCCCCCCCCCC[C@@H](C[C@@H]1OC(=O)[C@H]1CCCCCC)OC(=O)[C@H](CC(C)C)NC=O | – | 1.61 | 1.43 | 1.22 (inactive)
10 | C=C[C@H]1CN2CC[C@H]1C[C@@H]2[C@@H](O)c1ccnc2ccc(OC)cc12 | – | -0.182 | -0.0481 | -0.544 (inactive)
11 | Cc1ccc(O)c([C@H](CCN(C(C)C)C(C)C)c2ccccc2)c1 | – | -0.8 | -0.815 | -0.294 (inactive)
12 | COc1cc([C@H]2Oc3cc([C@H]4Oc5cc(O)cc(O)c5C(=O)[C@@H]4O)ccc3O[C@@H]2CO)ccc1O | – | 1.29 | 0.956 | 1.43 (inactive)
13 | CCN1CCN(C(=O)N[C@@H](C(=O)N[C@@H]2C(=O)N3C(C(=O)O)=C(CSc4nnnn4C)CS[C@H]23)c2ccc(O)cc2)C(=O)C1=O | – | 0.559 | 0.224 | 0.353 (inactive)
14 | C[C@@H](O)[C@H]1C(=O)N2C(C(=O)O)=C(S[C@@H]3CN[C@H](CNS(N)(=O)=O)C3)[C@H](C)[C@H]12 | – | 0.644 | 0.433 | -0.121 (inactive)
